These results are taken from PubChem BioAssay (Tox21).

A short description of assay [1]: qHTS assay for small molecules that induce genotoxicity in human embryonic kidney cells expressing luciferase-tagged ATAD5 (AID 651632). Note: nearly all actives have a fitted effect of over 15% in size. The essentials: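 Cells were seeded at 2,000 per well, dosed with compound, and incubated 16 hr at 37C in 5% CO2. Luciferase activity was then quantified after a 30 min room-temperature incubation with Amplite.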
(qHTS replaces the single test concentration by a dilution series.)

The nature of assay [2]: qHTS assay for small molecules that induce genotoxicity in human embryonic kidney cells expressing luciferase-tagged ATAD5 - cell viability (AID 651634; calls by dose curve; note: nearly all actives have a fitted effect of over 25% in size). The essentials:
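Cells (HEK293T, luciferase-tagged ATAD5) are seeded at 2,000 per well, dosed with compound or DMSO vehicle, and incubated 15.5 hr at 37C and 5% CO2. CellTiter-Fluor is added for 30 min before fluorescence is measured.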

The nature of assay [3]: qHTS assay for small molecule disruptors of the mitochondrial membrane potential - cell viability (AID 720634; calls by dose curve;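 note: human HepG2 liver cancer cells; series mostly up to about 83 µM; nearly all actives have a fitted effect of over 20% in size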). In short, it runs like this: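 Cytotoxicity was measured by ATP quantitation in HepG2 wells that had first been treated with compound for 1 hr and stained with m-MPI dye; CellTiter-Glo incubation was 30 min at room temperature.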
Assay [4] can be described thus: qHTS assay to test for compound auto fluorescence at 590 nm (red) in HepG2 cells (AID 720674). The essentials: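 Red autofluorescence (Ex/Em 540/590 nm, Rose Bengal sodium equivalents) was measured in HepG2 cells, 2,000 per well in MEM plus 10% FBS, plated overnight at 37 C. Readings were taken 1 hr after adding 23 nL compound or DMSO, at 37 C and 5% CO2.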
Assay [5] in a line: qHTS assay to test for compound auto fluorescence at 460 nm (blue) in HEK293 cells (AID 720678). The essentials: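 Blue-channel (Ex/Em 405/460 nm) intensity measured in HEK293 cultures after overnight compound exposure at 37C; signal expressed relative to triamterene. Cells plated 2,000 per well in 10% dialyzed FBS medium and allowed 4-5 hr to attach.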
Assay [6] is described as follows: qHTS assay to test for compound auto fluorescence at 535 nm (green) in HEK293 cells (AID 720680).
Assay [7] can be described thus: qHTS assay to test for compound auto fluorescence at 460 nm (blue) in HEK293 cell free culture (AID 720681). In short, it runs like this: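 Blue fluorescence (Ex 405/Em 460 nm, triamterene-equivalent) was read immediately after pin transfer of compound or DMSO into medium (DMEM, 10% FBS) without cells.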
Assay [8] in a line: qHTS assay to test for compound auto fluorescence at 535 nm (green) in HEK293 cell free culture (AID 720682). In short, it runs like this: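 Measurement is a direct plate read of green fluorescence (485 nm in, 535 nm out) after compound addition to serum-supplemented DMEM lacking cells, with fluorescein used to express intensities.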
Assay [9] can be described thus: qHTS assay to test for compound auto fluorescence at 590 nm (red) in HEK293 cell free culture (AID 720683). In short, it runs like this:
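Red-channel autofluorescence of compounds in culture medium (DMEM, 10% FBS), no cells, measured at 540/590 nm. Rose Bengal sodium is the reference fluorophore for equivalence.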

Assay [10] can be described thus: qHTS assay to test for compound auto fluorescence at 590 nm (red) in HepG2 cell free culture (AID 720684). In short, it runs like this:
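Cell-free; medium MEM + 10% FBS; compound or DMSO added by pintool; read Ex 540/Em 590 nm; Rose Bengal sodium as red reference fluorophore.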

The nature of assay [11]: qHTS assay to test for compound auto fluorescence at 460 nm (blue) in HepG2 cell free culture (AID 720685). The essentials:
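Cell-free plates of MEM plus 10% FBS received 23 nL compound or DMSO vehicle; blue-channel (405/460 nm) intensity scored against triamterene as reference fluorophore.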

Assay [12] is described as follows: qHTS assay to test for compound auto fluorescence at 460 nm (blue) in HepG2 cells (AID 720687). The essentials: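 Blue-channel autofluorescence (Ex/Em 405/460 nm, triamterene-equivalent) was measured after 1 hr compound exposure at 37 C, 5% CO2. Cells were HepG2, plated overnight at 37 C in MEM plus 10% FBS.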
Assay [13] can be described thus: qHTS assay to identify small molecule antagonists of the glucocorticoid receptor (GR) signaling pathway - cell viability counter screen (AID 720693). Note: nearly all actives have a fitted effect of over 55% in size.
Assay [14] in a line: qHTS assay to identify small molecule antagonists of the thyroid receptor (TR) signaling pathway - cell viability counter screen (AID 743064). Note: nearly all actives have a fitted effect of over 50% in size. Note: potency is the fitted concentration of half-maximal effect. In short, it runs like this: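 Compounds were tested on GH3.TRE-Luc cells in the presence of T3 at 1 nM final. Following 23.5 h at 37 °C, cell viability was quantified by CellTiter-Fluor.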
In a further assay the target is Aromatase (Homo sapiens) (UniProt P11511). Briefly: qHTS assay to identify aromatase inhibitors (AID 743083). Note: nearly all actives have a fitted effect of over 55% in size. Note: potency is the fitted concentration of half-maximal effect.
Chain of Aromatase (Homo sapiens) (P11511 whole entry, looked up): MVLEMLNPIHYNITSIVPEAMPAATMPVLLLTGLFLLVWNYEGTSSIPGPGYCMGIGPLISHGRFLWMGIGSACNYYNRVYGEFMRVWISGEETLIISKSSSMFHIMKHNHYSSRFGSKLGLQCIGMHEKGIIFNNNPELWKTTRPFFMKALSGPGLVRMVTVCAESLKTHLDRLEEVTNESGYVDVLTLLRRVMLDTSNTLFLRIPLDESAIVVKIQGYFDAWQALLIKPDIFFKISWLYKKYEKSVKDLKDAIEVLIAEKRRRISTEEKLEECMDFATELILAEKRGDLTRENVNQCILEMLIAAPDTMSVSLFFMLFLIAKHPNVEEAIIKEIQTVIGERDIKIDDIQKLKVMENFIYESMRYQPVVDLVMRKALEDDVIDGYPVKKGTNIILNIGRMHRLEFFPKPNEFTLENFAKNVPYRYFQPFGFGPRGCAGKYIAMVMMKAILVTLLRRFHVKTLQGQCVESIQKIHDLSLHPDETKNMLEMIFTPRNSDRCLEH
Assay [15] in a line: qHTS assay to identify aromatase inhibitors - cell viability counter screen (AID 743084).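 Note: cells stimulated with testosterone during compound exposure; nearly all actives have a fitted effect of over 55% in size.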 Note: potency is the fitted concentration of half-maximal effect.
Assay [16] concerns the target Aryl hydrocarbon receptor (Homo sapiens) (UniProt P35869). The experiment in a line: qHTS assay to identify small molecule that activate the aryl hydrocarbon receptor (AhR) signaling pathway (AID 743085).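 Note: HG2L7.5c1 human HepG2 liver cells with stably integrated DRE-driven firefly reporter; series mostly up to about 70 µM; nearly all actives have a fitted effect of over 15% in size.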 In short, it runs like this:
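24 h compound exposure, 37C, HepG2-derived HG2L7.5c1 cells with DRE-responsive luciferase. Readouts: fluorescence viability, then luminescence at room temperature after 30 min.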

The target of assay [17] is Acetylcholinesterase (Homo sapiens) (UniProt P22303). The experiment in a line: Acetylcholinesterase (AChE) small molecule antagonists: colormetric cell-based qHTS assay (AID 1347395; calls by dose curve; note: nearly all actives have a fitted effect of over 30% in size). The essentials:
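In this cell-based qHTS, attached SH-SY5Y cells were treated with test chemicals for 30 min, after which acetylthiocholine hydrolysis was followed by DTNB colour development over 90 min at 37 C.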

For assay [18] the target is unchanged. Briefly: Acetylcholinesterase (AChE) small molecule antagonists: enzyme-based qHTS assay (AID 1347397; calls by dose curve; note: nearly all actives have a fitted effect of over 55% in size). As to conditions: Potency: AChE enzyme activity inhibition; outcome: AChE enzyme activity inhibition. In short, it runs like this: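 Colorimetric DTNB readout of acetylthiocholine hydrolysis, 10 min at room temperature, after 30 min room-temperature exposure of 50 mU/mL recombinant human enzyme to compound; DMSO vehicle control.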

Assay [19] shares this target. Briefly: Acetylcholinesterase (AChE) small molecule antagonists: fluorescence cell-based qHTS assay (AID 1347398; calls by dose curve; note: nearly all actives have a fitted effect of over 50% in size). To be noted: Potency: AChE activity; outcome: AChE activity. In short, it runs like this: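 Cellular AChE activity read as thiocholine from acetylthiocholine hydrolysis, detected by Thiolite Green fluorescence at 490/520 nm after 40 min at room temperature. Compounds were pre-incubated 30 min at 37 C on adherent SH-SY5Y cells.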

A number with no mark means an inactive call. Results filed as inconclusive are left out. The source made the active and inactive calls. Unless noted, calls come from the whole dose curve; as a rule, active = well fitted curve in the direction sought with a large enough effect in the repeat runs; inconclusive = weak or mixed curves; inactive = no such curve, though single readings can be large; an effect the other way counts as inactive or inconclusive.

Chain of Acetylcholinesterase (Homo sapiens) (P22303 whole entry, looked up): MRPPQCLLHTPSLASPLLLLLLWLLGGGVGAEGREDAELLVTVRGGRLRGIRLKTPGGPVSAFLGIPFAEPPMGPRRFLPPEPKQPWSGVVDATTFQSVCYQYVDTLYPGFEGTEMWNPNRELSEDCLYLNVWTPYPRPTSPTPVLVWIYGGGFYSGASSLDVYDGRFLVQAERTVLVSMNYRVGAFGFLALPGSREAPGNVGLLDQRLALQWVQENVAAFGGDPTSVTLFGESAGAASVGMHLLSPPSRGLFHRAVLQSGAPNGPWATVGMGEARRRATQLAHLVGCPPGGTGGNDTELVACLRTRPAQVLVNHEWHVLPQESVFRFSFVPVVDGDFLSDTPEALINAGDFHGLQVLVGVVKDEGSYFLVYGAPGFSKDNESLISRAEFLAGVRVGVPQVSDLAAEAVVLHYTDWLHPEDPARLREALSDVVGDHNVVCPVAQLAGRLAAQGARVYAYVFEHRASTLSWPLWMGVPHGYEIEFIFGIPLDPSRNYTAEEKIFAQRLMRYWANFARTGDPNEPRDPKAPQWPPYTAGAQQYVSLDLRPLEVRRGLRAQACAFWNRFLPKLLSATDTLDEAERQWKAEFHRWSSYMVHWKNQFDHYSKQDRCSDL
Chain of Aryl hydrocarbon receptor (Homo sapiens) (P35869 whole entry, looked up): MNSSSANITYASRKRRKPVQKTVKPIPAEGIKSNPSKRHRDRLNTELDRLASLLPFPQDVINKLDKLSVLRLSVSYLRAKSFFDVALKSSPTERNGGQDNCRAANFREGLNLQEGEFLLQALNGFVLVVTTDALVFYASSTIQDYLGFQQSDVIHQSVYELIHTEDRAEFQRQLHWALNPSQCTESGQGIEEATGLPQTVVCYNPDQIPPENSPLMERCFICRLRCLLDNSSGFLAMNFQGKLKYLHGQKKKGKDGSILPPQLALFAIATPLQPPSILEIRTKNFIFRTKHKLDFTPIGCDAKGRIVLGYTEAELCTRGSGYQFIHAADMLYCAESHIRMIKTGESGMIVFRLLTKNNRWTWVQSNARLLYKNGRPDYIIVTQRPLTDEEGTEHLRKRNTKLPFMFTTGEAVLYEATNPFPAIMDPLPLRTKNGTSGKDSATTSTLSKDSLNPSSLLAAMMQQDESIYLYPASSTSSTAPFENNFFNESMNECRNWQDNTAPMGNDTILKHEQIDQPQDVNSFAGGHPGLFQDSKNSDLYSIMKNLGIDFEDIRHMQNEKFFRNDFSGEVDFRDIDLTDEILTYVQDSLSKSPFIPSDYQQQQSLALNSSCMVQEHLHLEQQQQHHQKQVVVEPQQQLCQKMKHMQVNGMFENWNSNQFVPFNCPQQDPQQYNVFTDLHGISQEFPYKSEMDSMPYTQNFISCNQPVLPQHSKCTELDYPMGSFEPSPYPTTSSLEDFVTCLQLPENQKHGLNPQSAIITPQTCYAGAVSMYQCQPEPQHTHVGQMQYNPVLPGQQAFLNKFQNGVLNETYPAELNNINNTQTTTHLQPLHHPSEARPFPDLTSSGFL

On to `C[C@@H](N)C(=O)c1ccccc1`, for which the Potency result in assay [1], in assay [2], in assay [3], in [5], in [6] and in assay [7] was “inactive” each time. The Potency result (in [8]; in [11]; in assay [12]; in [13]; in assay [14]; in the assay with Aromatase (Homo sapiens)) was “inactive” each time. For the same compound, the Potency result in [15] is “inactive”. In addition, the compound was classed as inactive in [4], in [9] and in assay [10].
Take `CC(C)(O)[C@@H]1[C@H]2OC(=O)[C@@H]1[C@]1(O)C[C@H]3O[C@]34C(=O)O[C@H]2[C@]14C`: the Potency entry in assay [1], in assay [2], in assay [3], in [6], in [7] and in [8] was “inactive” throughout. Further, the Potency result in [11], in assay [12], in [13] and in assay [14] was “inactive” throughout. Further, the compound was classed as inactive in [4], in [9] and in assay [10].
`CC(=O)Oc1ccc2c3c1O[C@H]1[C@@H](OC(C)=O)C=C[C@H]4[C@@H](C2)N(C)CC[C@@]341`: the Potency entry in assay [1], in assay [2], in assay [3], in assay [5], in assay [7] and in assay [8] was “inactive” each time. The Potency result (in [11]; in [12]; in assay [13]; in assay [14]; with Aromatase (Homo sapiens); in [15]) was “inactive” throughout. For the same compound, in [16], the Potency entry was “inactive”. Also, the compound was called inactive in [4] and in assay [9].
On to `CC(C)C[C@H]1C(=O)N2CCC[C@H]2[C@]2(O)O[C@](NC(=O)[C@@H]3C[C@@H]4c5cccc6[nH]cc(c56)C[C@H]4N(C)C3)(C(C)C)C(=O)N12`, for which the Potency result in [1], in assay [3], in assay [5], in [6], in [7] and in assay [8] was “inactive” in each case. For the same compound, the Potency result (in [11]; in assay [12]; in [13]; with Aromatase (Homo sapiens); in [15]) was “inactive” each time. Besides, the compound was classed as inactive in assay [4], in assay [9] and in [10]. Besides, the Potency in assay [14] is 29.8 µM (active).
Turning to `Cc1ccc(C)cc1`, the Potency result (in the assay with Aromatase (Homo sapiens); in assay [17]; in assay [18]; in assay [19]) was “inactive” each time.
For `C=CCOc1c(Br)cc(C(C)(C)c2cc(Br)c(OCC=C)c(Br)c2)cc1Br`, the Potency result in assay [16], in assay [17], in [18] and in [19] was “inactive” in each case.
Turning to `Clc1cc(Cl)c(-c2c(Cl)c(Cl)cc(Cl)c2Cl)cc1Cl`, the Potency result in [17], in assay [18] and in assay [19] was “inactive” in each case.
As for `CC(=O)OCC(=O)[C@H]1CC[C@H]2[C@@H]3CC[C@H]4C[C@H](O)CC[C@]4(C)[C@H]3C(=O)C[C@]12C`, the Potency entry in assay [1], in assay [2], in assay [3], in assay [7], in assay [8] and in [11] was “inactive” in each case. Also, the Potency result (in [12]; in assay [13]; in assay [14]; with Aromatase (Homo sapiens); in assay [15]; in assay [16]) was “inactive” each time. Further, the compound was called inactive in assay [4] and in [9].
In the case of `O=c1c2ccccc2[se]n1-c1ccccc1`, the Potency entry in assay [1], in assay [5], in assay [6], in assay [7], in [8] and in assay [11] was “inactive” each time. Also, the Potency entry in assay [12] and in [13] was “inactive” each time. Also, the result in assay [4], in assay [9] and in assay [10] was inactive. The Potency in assay [14] is 23.7 µM (active); with Aromatase (Homo sapiens), 29.8 µM (active); in [15], 26.6 µM (active).
Take `CNC(=O)Oc1ccc2c(c1)[C@]1(C)CCN(C)[C@@H]1N2C`: the Potency entry (in the assay with Aromatase (Homo sapiens); in assay [16]) was “inactive” in each case.
